# Screens as filed in PubChem BioAssay.
# Hits are enriched below; roughly 3% of the tested compounds scored in any of these assays.
# PAFAH2 inh = PAFAH2 (human) inhibition | Q99487 | recombinant PAFAH2, FP-rhodamine activity probe, fluorescence polarization | inhibition, % at 3.39 µM | 0.99% of 340,000 active | AID 492956;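 active = inhibition above the mean over all tested compounds plus 3 SD, cut at about 30% in these data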;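 note: inhibitors block probe labeling of enzyme so polarization drops; 0% = enzyme with DMSO and 100% = wells lacking PAFAH2 protein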
# PAFAH1B2 FP inh = blocks human PAF acetylhydrolase 1b catalytic subunit 2 | P68402 | recombinant PAFAH1B2, FP-rhodamine activity probe, fluorescence polarization | inhibition, % at 3.39 µM | 1.2% of 340,000 active;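 active = inhibition above the mean of all tested compounds plus 3 SD, cut at about 24% in these data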;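 note: 0% = enzyme with DMSO and 100% = wells lacking PAFAH1B2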
# Target sequence (P68402 whole entry, looked up): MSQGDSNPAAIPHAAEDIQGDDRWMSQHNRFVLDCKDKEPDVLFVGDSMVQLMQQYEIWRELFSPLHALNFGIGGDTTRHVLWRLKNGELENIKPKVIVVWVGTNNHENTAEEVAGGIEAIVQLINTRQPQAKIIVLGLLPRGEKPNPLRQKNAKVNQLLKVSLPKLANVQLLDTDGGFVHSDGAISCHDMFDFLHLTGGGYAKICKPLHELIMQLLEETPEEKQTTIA
# pPAFAH inh = inhibitors of human plasma PAF acetylhydrolase (pPAFAH); AID 463082; Q13093; inhibition, % at 3.39 µM; 1.5% of 330,000 active; recombinant pPAFAH, FP-rhodamine probe fluorescence polarization;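 active = inhibition above the mean inhibition across the screen plus 3 SD, cut at about 25% in these data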;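 note: inhibitors block binding of the rhodamine activity-based probe so polarization drops; 0% = enzyme with DMSO and 100% = wells lacking pPAFAH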
# DAGLB inhibitor = diacylglycerol lipase beta (human) inhibition; HEK293T DAGLB membrane lysate, EnzChek fluorogenic substrate; inhibition, % at 5.17 µM; 0.059% of 340,000 active; AID 504411; in the data active = inhibition above about 34%;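 note: 0% = enzyme with vehicle and 100% = wells lacking enzyme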
# ATG4B inhibitor = inhibitors of human ATG4B cysteine protease; Q9Y4P1; ATG4B cleavage of LC3-PLA2, NBD-HPC fluorescence, 1 h; inhibition, % at 8.33 µM; 0.51% of 340,000 active; AID 504462; in the data active = inhibition above about 40%
# PAFAH1B3 FP inh = blocks human PAF acetylhydrolase 1B catalytic subunit 3 | Q15102 | recombinant PAFAH1B3, FP-rhodamine probe, fluorescence polarization | inhibition, % at 3.39 µM | 0.28% of 340,000 active;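 active = inhibition above the screen-wide average of all tested compounds plus 3 SD, cut at about 25% in these data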;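 note: 0% = enzyme with DMSO only and 100% = wells lacking PAFAH1B3 protein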
# Target sequence (Q15102 whole entry, looked up): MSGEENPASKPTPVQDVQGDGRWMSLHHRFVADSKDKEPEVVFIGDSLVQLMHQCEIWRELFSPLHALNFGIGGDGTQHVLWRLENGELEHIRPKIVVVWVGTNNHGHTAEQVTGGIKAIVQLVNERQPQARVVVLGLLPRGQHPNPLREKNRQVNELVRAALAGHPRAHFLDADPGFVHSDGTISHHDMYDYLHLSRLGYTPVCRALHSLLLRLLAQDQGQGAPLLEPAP
# pPAFAH confirm = confirmation of human plasma PAF acetylhydrolase (pPAFAH) inhibitors. shares compounds with pPAFAH inh. recombinant pPAFAH, FP-Rh probe fluorescence polarization. inhibition, % at 3.39 µM. 72% of 2,300 active;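 active = mean inhibition of the triplicate above the hit cutoff set for the earlier primary screen, cut at about 25% in these data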;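 note: 0% = enzyme with DMSO and 100% = wells lacking pPAFAH enzyme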
# Numbers without * were called inactive; · = no result shown.
SMILES,PAFAH2 inh,PAFAH1B2 FP inh,pPAFAH inh,DAGLB inhibitor,ATG4B inhibitor,PAFAH1B3 FP inh,pPAFAH confirm
CCOc1ccc(NS(=O)(=O)c2ccc3[nH]c(=O)oc3c2)cc1,5,3,55*,2,-9,5,52*
CN(C)c1ccc(O)c2c1CC1CC3[C@@H](N(C)C)C(=O)C(C(N)=O)=C(O)[C@]3(O)C(=O)C1=C2O (stereo partly drawn),33*,12,53*,8,-1,29*,8
Cc1c(NC(=S)N/N=C/c2cc([N+](=O)[O-])ccc2O)c(=O)n(-c2ccccc2)n1C,23,19,47*,9,11,25,17
COc1ccc(OC)c(C2C(C#N)=C(N)Oc3cc(N)ccc32)c1 (stereo not drawn),3,0,36*,-3,-8,0,1
O=C(c1coc(=O)c(Br)c1)N1CCCc2ccccc21,27,7,43*,6,18,7,6
Cc1nc2ccc(F)cc2cc1C(=O)Nc1ccc(Cl)c(Cl)c1,-10,0,42*,-1,-2,-6,2
O=C(/C=C/c1ccc(Cl)cc1)OCC(=O)c1ccc[nH]1,1,0,-4,-1,-6,1,·
O=C(C1=C(O)C(=O)N(c2nc3ccc(Cl)cc3s2)C1c1ccco1)c1ccco1 (stereo not drawn),28,7,49*,13,12,12,38*
O=C(O)c1cccc(N2C(=O)c3cc([N+](=O)[O-])cc4cc([N+](=O)[O-])cc(c34)C2=O)c1,20,10,45*,6,6,34*,21
CCC(C)Nc1nc(N)c([N+](=O)[O-])c(Nc2ccccc2OC)n1 (stereo not drawn),5,6,7,-3,-12,7,·
CCn1cnc2cc(NCc3ccc(OC)cc3)ccc21,-4,8,0,1,-2,6,·
Cc1ccc(NC(=O)CN(C)C(=O)c2ccc(NS(=O)(=O)c3cccc([N+](=O)[O-])c3)cc2)cc1,1,0,3,2,1,2,·
O=C(NCCCN1CCOCC1)c1ccc(S(=O)(=O)Nc2ccccc2)cc1,-2,-1,8,-3,1,1,·
COc1ccccc1/C=C1\SC(=S)N(CCC(=O)NNC(=O)c2ccccc2O)C1=O,5,2,35*,3,-1,11,66*
Cc1cc(C(=O)NNC(=O)CN2C(=O)NC(C)(c3ccccc3)C2=O)c(C)o1 (stereo not drawn),0,0,-1,-1,-2,1,·
CC(=N)c1c(O)c2ccccc2oc1=O,2,5,63*,3,-7,3,1
O=C1CC(=O)Nc2cc(S(=O)(=O)NCc3cccs3)ccc2N1,1,1,65*,5,8,0,2
Cn1c(N)c(S(=O)(=O)N2CCCC2)c(=O)n(C)c1=O,-3,0,5,1,-7,6,·
N#Cc1c(SCC(=O)Nc2ccc(Cl)cc2Cl)sc2c(O)cc(=O)[nH]c12,10,1,30*,10,2,8,·
O=C(NN=C1CCCCCC1)c1cc2ccccc2cc1O,5,6,58*,-5,-4,9,11
CCNC(=S)N(CCO)Cc1cc2cc3c(cc2[nH]c1=O)OCO3,-5,-4,4,-4,5,8,·
Cc1ccccc1NS(=O)(=O)c1ccc(-c2ccc(=O)[nH]n2)o1,-5,2,17,3,-8,8,·
O=C(NC1CCSc2ccccc21)c1c(F)cccc1Cl (stereo not drawn),1,1,-2,-1,6,17,·
CCN1CCN(C(=O)CCN2C(=O)COc3ccc(C)cc32)CC1,-5,2,0,-2,-4,2,·
O=c1cc(-c2ccc(O)c(O)c2)oc2c1ccc1ccccc12,48*,14,78*,13,-41,34*,82*
SMILES,PAFAH2 inh,PAFAH1B2 FP inh,pPAFAH inh,DAGLB inhibitor,ATG4B inhibitor,PAFAH1B3 FP inh,pPAFAH confirm
Cc1ccc(S(=O)(=O)NCc2ccccc2)cc1C(=O)NCc1ccncc1,·,·,·,2,·,·,·
O=C1NC(=Nc2ccc3ccccc3c2)S/C1=C/c1ccco1,5,13,55*,11,7,1,22
O=C(Cn1ccc2ccccc2c1=O)NCC(=O)N1CCN(c2ccc(F)cc2)CC1,-2,5,2,-2,-4,-10,·
O=C(COc1ccccc1)Nc1nnc(-c2ccc(Cl)s2)o1,-4,8,9,3,3,3,·
O=C(/C=C/c1ccc(F)cc1)c1cc(Br)ccc1O,-4,5,3,-7,0,5,·
CCNc1ccc(Br)cc(C(=O)/C=C/c2ccc(Cl)cc2)c1=O,28,7,53*,20,22,11,27*
CCCC(C(=O)NC1CCCC1)N(CC1CCCO1)C(=O)CNS(=O)(=O)c1ccc(F)cc1 (stereo not drawn),-2,2,7,-4,0,-3,·
COc1ccc(N(Cc2cc3cccc(C)c3[nH]c2=O)S(=O)(=O)c2ccc(OC)cc2)cc1,5,5,66*,-5,-7,8,2
Cc1ccc(/C=C2\SC(=S)N(C3CCS(=O)(=O)C3)C2=O)o1 (stereo not drawn),-6,-7,11,1,-5,7,·
O=c1ccnc(Nc2ccc([N+](=O)[O-])cc2)[nH]1,3,8,4,0,-2,12,·
O=C(O)c1ccc(N/N=C/c2cn(Cc3ccccc3F)c3ccccc23)cc1,10,8,46*,7,15,14,63*
C=CCOc1c(Cl)cc(CNc2ccc(C)c(Cl)c2)cc1OC,·,·,8,·,·,·,·
Cc1ccc(NC(=O)CN2C(=O)N/C(=C/c3cccn3-c3ccc(C(=O)O)cc3)C2=O)cc1,53*,10,71*,1,17,24,41*
COc1ccc(S(=O)(=O)N2CCCCC2)cc1NC(=O)CCNC(=O)c1ccc(Cl)cc1,4,6,4,-1,-4,7,·
Cc1cc(C(C#N)c2ccc(Cl)cc2)c(Cl)cc1NC(=O)c1cc(I)cc(I)c1O (stereo not drawn),13,11,47*,4,25,11,41*
CCN(CC)C(=O)C1c2ccccc2Oc2ccccc21,7,4,39*,-7,-2,16,-1
COc1ccc(CCN2CC(C(=O)NCc3cn(C)nc3C)CCC2=O)cc1 (stereo not drawn),·,·,·,-2,·,·,·
COc1ccc(-c2cc(C3CC3)nc(N)c2C#N)cc1,1,4,11,-4,9,1,·
N=C1/C(=C\c2ccc(-c3cccc(Cl)c3)o2)C(=O)N=C2SC=C(c3ccccc3)N12,-15,3,43*,14,16,2,40*
